This is an account of results in PubChem BioAssay (EPA / NIEHS).

Records with an inconclusive call do not appear. The source made the active and inactive calls. Rule for the calls, unless noted: active = hit-call score of the fitted dose curve at least 0.9, where 1 is the maximum; inconclusive = response in the unintended direction; inactive = score below 0.9.

Assay [1] concerns the target human Peroxisome Proliferator-activated Receptor alpha (PPARa), PPARA (gene 5465) (UniProt Q07869). Briefly: ATG_PPARa_TRANS: Attagene TRANS-FACTORIAL HepG2 Assay for human Peroxisome Proliferator-activated Receptor alpha (PPARa) (AID 2283001). The essentials:
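Measures transcriptional activity of an exogenous chimeric PPARa-Gal4 protein in transiently transfected HepG2 cells after 24 h dosing. Reporter mRNA quantified via RT-PCR and capillary electrophoresis; DMSO served as negative control.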

The target of assay [2] is human Peroxisome Proliferator-activated Receptor delta (PPARd), PPARD (gene 5467) (UniProt Q03181). Briefly: ATG_PPARd_TRANS: Attagene TRANS-FACTORIAL HepG2 Assay for human Peroxisome Proliferator-activated Receptor delta (PPARd) (AID 2283002). The essentials:
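HepG2 cells transiently transfected with GAL4-UAS multiplexed reporter units driven by exogenous chimeric NR-GAL4 proteins; 24 h compound exposure. Reporter mRNA measured by RT-PCR, 6-FAM primer extension, HpaI digestion and capillary electrophoresis; gain of signal fitted relative to DMSO.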

The target in assay [3] is Retinoic acid receptor alpha (Homo sapiens) (UniProt P10276). Briefly: ATG_RARa_TRANS: Attagene TRANS-FACTORIAL HepG2 Assay for human Retinoic Acid Receptor alpha (RARa) (AID 2283005). The essentials: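 HepG2 transiently transfected with multiplex GAL4-UAS reporter units including a human RARa–GAL4 chimera; 24 h compound exposure. Reporter mRNA quantified by RT-PCR, 6-FAM labeling and capillary electrophoresis; gain of signal versus DMSO.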
Chain of Retinoic acid receptor alpha (Homo sapiens) (P10276 whole entry, looked up, the tested form may be a part): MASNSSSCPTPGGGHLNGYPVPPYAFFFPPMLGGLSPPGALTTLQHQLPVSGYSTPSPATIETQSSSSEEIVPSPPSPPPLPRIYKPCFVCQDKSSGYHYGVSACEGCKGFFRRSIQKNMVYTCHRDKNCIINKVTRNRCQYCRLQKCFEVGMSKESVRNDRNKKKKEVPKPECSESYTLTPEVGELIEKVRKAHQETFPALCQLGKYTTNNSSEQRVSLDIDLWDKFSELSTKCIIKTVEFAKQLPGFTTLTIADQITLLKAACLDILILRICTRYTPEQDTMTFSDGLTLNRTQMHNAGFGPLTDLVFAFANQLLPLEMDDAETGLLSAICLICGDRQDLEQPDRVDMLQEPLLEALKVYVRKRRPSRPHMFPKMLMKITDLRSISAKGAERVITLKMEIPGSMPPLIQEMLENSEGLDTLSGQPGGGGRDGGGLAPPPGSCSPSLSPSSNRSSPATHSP

In assay [4] the target is Peroxisome proliferator-activated receptor gamma (Homo sapiens) (UniProt P37231). Briefly: ATG_PPARg_TRANS: Attagene TRANS-FACTORIAL HepG2 Assay for human Peroxisome Proliferator-activated Receptor-gamma (PPARg) (AID 2283007). The method, boiled down: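 Liver-derived HepG2 cells expressing an exogenous NR-Gal4 chimera alongside GAL4-UAS reporter genes; 24 h exposure. Fluorescence of reporter RT-PCR products, separated by capillary electrophoresis, gives mRNA induction relative to DMSO.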
Chain of Peroxisome proliferator-activated receptor gamma (Homo sapiens) (P37231 whole entry, looked up, the tested form may be a part): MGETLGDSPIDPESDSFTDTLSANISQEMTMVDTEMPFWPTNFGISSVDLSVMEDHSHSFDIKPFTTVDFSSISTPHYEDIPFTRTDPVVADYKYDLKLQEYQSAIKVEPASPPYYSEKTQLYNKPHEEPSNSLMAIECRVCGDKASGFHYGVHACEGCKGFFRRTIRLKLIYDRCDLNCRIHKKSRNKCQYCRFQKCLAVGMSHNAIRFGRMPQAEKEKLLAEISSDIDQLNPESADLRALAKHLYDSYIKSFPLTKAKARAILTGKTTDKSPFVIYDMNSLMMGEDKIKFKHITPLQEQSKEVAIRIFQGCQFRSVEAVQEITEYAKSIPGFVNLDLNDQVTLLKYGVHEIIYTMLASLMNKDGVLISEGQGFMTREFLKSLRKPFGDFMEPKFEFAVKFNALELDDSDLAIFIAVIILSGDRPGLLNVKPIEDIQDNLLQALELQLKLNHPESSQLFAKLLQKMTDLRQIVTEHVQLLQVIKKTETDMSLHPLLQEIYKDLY

Assay [5] deals with human RAR-related Orphan Receptor beta (RORb), RORB (gene 6096) (UniProt Q92753). Briefly: ATG_RORb_TRANS: Attagene TRANS-FACTORIAL HepG2 Assay for human RAR-related Orphan Receptor beta (RORb) (AID 2283010). The essentials: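 In this TRANS-format test, human HepG2 cells express chimeric NR-Gal4 fusion proteins driving GAL4-UAS reporters. After 24 h dosing, reporter transcripts are measured by fluorescent RT-PCR/capillary electrophoresis, with DMSO as negative control.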
Chain of human RAR-related Orphan Receptor beta (RORb), RORB (gene 6096) (Q92753 whole entry, looked up, the tested form may be a part): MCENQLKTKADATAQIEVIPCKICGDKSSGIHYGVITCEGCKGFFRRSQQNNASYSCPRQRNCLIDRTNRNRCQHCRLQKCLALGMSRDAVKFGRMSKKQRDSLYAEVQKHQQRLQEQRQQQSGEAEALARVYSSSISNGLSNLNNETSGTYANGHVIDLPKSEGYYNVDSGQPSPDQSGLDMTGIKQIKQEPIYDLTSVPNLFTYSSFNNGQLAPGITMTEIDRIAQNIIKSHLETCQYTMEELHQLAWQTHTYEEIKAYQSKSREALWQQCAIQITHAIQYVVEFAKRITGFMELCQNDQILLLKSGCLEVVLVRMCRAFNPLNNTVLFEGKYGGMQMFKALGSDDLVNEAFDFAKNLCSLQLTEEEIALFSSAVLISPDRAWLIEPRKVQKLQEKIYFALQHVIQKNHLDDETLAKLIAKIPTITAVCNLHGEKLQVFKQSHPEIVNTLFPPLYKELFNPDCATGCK

Assay [6] addresses human RAR-related Orphan Receptor gamma (RORg), RORC (gene 6097) (UniProt P51449). Briefly: ATG_RORg_TRANS: Attagene TRANS-FACTORIAL HepG2 Assay for human RAR-related Orphan Receptor gamma (RORg) (AID 2283011). The method, boiled down:
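Activity is scored as increase in GAL4-UAS reporter mRNA over DMSO, detected by fluorescent RT-PCR and capillary electrophoresis in HepG2 cells transiently expressing a RORg-Gal4 chimera, 24 h after dosing.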

For assay [7], the target named is Retinoic acid receptor RXR-alpha (Homo sapiens) (UniProt P19793). Briefly: ATG_RXRa_TRANS: Attagene TRANS-FACTORIAL HepG2 Assay for human Retinoid X Receptor alpha (RXRa) (AID 2283012). The method, boiled down:
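Cells (HepG2) carried transiently transfected GAL4-responsive reporter units. Following a 24 h chemical incubation, reporter mRNA induction was read via RT-PCR fragment analysis; DMSO served as negative control and baseline.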

Assay [8] deals with human Retinoid X Receptor beta (RXRb), RXRB (gene 6257) (UniProt P28702). Briefly: ATG_RXRb_TRANS: Attagene TRANS-FACTORIAL HepG2 Assay for human Retinoid X Receptor beta (RXRb) (AID 2283013). The method, boiled down: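 Multiplexed TRANS reporter assay in HepG2; 24 h dosing; reporter mRNA by RT-PCR/CE fluorescence; gain-of-signal relative to DMSO.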
Chain of human Retinoid X Receptor beta (RXRb), RXRB (gene 6257) (P28702 whole entry, looked up): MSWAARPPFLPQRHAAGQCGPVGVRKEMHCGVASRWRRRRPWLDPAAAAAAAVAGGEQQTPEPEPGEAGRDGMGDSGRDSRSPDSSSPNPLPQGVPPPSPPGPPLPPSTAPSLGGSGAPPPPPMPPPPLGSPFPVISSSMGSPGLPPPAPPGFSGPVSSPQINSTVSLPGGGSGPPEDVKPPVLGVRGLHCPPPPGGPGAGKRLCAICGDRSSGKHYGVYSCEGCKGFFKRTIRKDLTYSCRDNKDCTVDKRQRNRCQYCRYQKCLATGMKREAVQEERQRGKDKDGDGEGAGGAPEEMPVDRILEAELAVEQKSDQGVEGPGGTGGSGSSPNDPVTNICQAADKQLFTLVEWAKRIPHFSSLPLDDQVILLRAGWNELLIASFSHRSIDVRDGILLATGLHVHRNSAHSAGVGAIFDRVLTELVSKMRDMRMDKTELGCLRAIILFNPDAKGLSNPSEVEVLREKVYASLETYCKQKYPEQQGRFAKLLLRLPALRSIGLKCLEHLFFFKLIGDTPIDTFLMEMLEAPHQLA
For assay [9], the target named is human Thyroid Receptor alpha (THRa1), THRA (gene 7067) (UniProt P10827). Briefly: ATG_THRa1_TRANS: Attagene TRANS-FACTORIAL HepG2 Assay for human Thyroid Receptor alpha (THRa1) (AID 2283014). The method, boiled down:
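First, HepG2 cells receive multiple GAL4-UAS reporter units and the chimeric receptor. They are then dosed for 24 h, after which RNA is reverse-transcribed, amplified, labelled, HpaI-cut and sized by capillary electrophoresis; gain relative to DMSO is scored.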

The target of assay [10] is human Retinoic Acid Receptor beta (RARb), RARB (gene 5915) (UniProt P10826). Briefly: ATG_RARb_TRANS: Attagene TRANS-FACTORIAL HepG2 Assay for human Retinoic Acid Receptor beta (AID 2283004). The essentials:
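HepG2, transient MRTU transfection, NR–Gal4 chimera, 24 h treatment; RT-PCR plus CE fluorescence detection of reporter mRNA; gain of signal vs DMSO.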

The target in assay [11] is Nuclear receptor subfamily 1 group I member 2 (Homo sapiens) (UniProt O75469). Briefly: ATG_PXR_TRANS: Attagene TRANS-FACTORIAL HepG2 Assay for human Pregnane X Receptor (PXR) (AID 2283008). The essentials: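 Measures mRNA induction of a GAL4-UAS-driven reporter in human HepG2 cells transiently expressing PXR fused to Gal4, following 24 h treatment. DMSO served as negative control and baseline.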
Chain of Nuclear receptor subfamily 1 group I member 2 (Homo sapiens) (O75469 whole entry, looked up, the tested form may be a part): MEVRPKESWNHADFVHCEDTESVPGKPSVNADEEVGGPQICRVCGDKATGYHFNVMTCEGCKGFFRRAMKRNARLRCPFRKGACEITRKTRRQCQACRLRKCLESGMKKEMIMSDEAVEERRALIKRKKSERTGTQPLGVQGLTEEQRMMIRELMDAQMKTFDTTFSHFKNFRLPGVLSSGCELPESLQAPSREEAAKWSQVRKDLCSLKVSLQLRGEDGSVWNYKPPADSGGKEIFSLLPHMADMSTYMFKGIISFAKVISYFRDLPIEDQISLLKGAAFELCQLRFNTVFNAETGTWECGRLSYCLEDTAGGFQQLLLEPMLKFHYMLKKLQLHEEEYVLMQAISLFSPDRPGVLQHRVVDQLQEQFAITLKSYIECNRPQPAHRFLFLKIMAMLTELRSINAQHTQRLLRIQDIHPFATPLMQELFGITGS

Assay [12] has as its target human Retinoic Acid Receptor gamma (RARg), RARG (gene 5916) (UniProt P13631). Briefly: ATG_RARg_TRANS: Attagene TRANS-FACTORIAL HepG2 Assay for human Retinoic Acid Receptor gamma (RARg) (AID 2283009). The method, boiled down: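 HepG2, RARg-GAL4 TRANS system, 24 h exposure; reporter mRNA by RT-PCR + CE fluorescence; increase over DMSO.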
The nature of assay [13]: BSK_4H_Eotaxin3: BioMAP Diversity Plus: 4H Assay for Eotaxin 3 Biomarker Activity (AID 2283000; active = hit-call score of the fitted dose curve at least 0.9, where 1 is the maximum; inactive = score below 0.9;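 for outcome: CCL26 protein level quantified by ELISA in parallel with SRB cytotoxicity check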). The note with it: primary human endothelial cells (HUVEC); actives raise or lower the signal. The method, boiled down:
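Endothelial primary cells (human umbilical vein) exposed to compound for 24 h. ELISA detection of Eotaxin-3.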

Read-out in assay [14]: Intercellular Adhesion Molecule 1 (ICAM1), ICAM1 (gene 3383)
Briefly: BSK_3C_ICAM1: BioMAP Diversity Plus: 3C Assay for Intercellular Adhesion Molecule 1 (ICAM1) Biomarker Activity (AID 2283003; active = hit-call score of the fitted dose curve at least 0.9, where 1 is the maximum; inactive = score below 0.9). The note with it: primary human endothelial cells (HUVEC); actives raise or lower the signal. The essentials: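 Human vascular endothelial primary cells, 3C conditions, 24 h treatment. ICAM-1 by ELISA.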

A short description of assay [15]: BSK_3C_Proliferation: Cell Proliferation Assessment in the BioMAP Diversity Plus: 3C Assay (AID 2283006; active = hit-call score of the fitted dose curve at least 0.9, where 1 is the maximum; inactive = score below 0.9;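 for AC50: potency may reflect either rise or fall in cell number versus DMSO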). The note with it: primary human endothelial cells (HUVEC). The essentials:
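Proliferation of human vascular endothelial primary cells after 48 h dosing, quantified as SRB-stained protein at 560 nm relative to DMSO.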

Read-out in assay [16]: E-selectin (Homo sapiens) (UniProt P16581)
Briefly: BSK_3C_Eselectin: BioMAP Diversity Plus: 3C Assay for Eselectin Biomarker Activity (AID 2283015; active = hit-call score of the fitted dose curve at least 0.9, where 1 is the maximum; inactive = score below 0.9;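 for outcome: cell surface E-selectin protein quantified by ELISA 24 h after dosing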). The settings on record: primary human endothelial cells (HUVEC); actives raise or lower the signal. The method, boiled down: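 Human vascular endothelium from umbilical vein is exposed to test chemicals for 24 h. E-selectin levels are read by ELISA and compared with DMSO controls.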

Read-out in assay [17]: Interleukin-1 alpha (IL1a), IL1A (gene 3552)
Briefly: BSK_BE3C_IL1a: BioMAP Diversity Plus: BE3C Assay for Interleukin-1 alpha (IL1a) Biomarker Activity (AID 2283016; active = hit-call score of the fitted dose curve at least 0.9, where 1 is the maximum; inactive = score below 0.9). The note with it: primary human bronchial epithelial cells; actives raise or lower the signal. The method, boiled down: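 Cultures of primary human bronchial epithelial cells receive test chemical. After 24 h, IL-1a is quantified by ELISA, while parallel wells are fixed in TCA and SRB-stained for total protein. Changes in either direction are fitted relative to DMSO.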

Read-out in assay [18]: Monocyte Chemoattractant Protein-1 (MCP1), CCL2 (gene 6347)
Briefly: BSK_3C_MCP1: BioMAP Diversity Plus: 3C Assay for Monocyte Chemoattractant Protein-1 (MCP1) Biomarker Activity (AID 2283017; active = hit-call score of the fitted dose curve at least 0.9, where 1 is the maximum; inactive = score below 0.9). The note with it: primary human endothelial cells (HUVEC); actives raise or lower the signal. The essentials:
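Endothelial cells from human umbilical vein are dosed with chemical, cultured 24 h, then assayed for MCP-1 by ELISA; both increases and decreases are modelled against DMSO controls.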

Read-out in assay [19]: Monocyte Chemoattractant Protein-1 (MCP1), CCL2 (gene 6347)
Briefly: BSK_4H_MCP1: BioMAP Diversity Plus: 4H Assay for Monocyte Chemoattractant Protein-1 (MCP1) Biomarker Activity (AID 2283018; active = hit-call score of the fitted dose curve at least 0.9, where 1 is the maximum; inactive = score below 0.9). The settings on record: primary human endothelial cells (HUVEC); actives raise or lower the signal. The essentials: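 Readout: MCP-1 ELISA on compound-treated HUVEC, sampled 24 h post-dosing. Baseline and negative control DMSO; bidirectional fit. Overt toxicity checked alongside by sulforhodamine B protein staining at time of biomarker measurement.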

Read-out in assay [20]: Human Leukocyte Antigen - DR isotype (HLADR), HLA-DRA (gene 3122)
Briefly: BSK_3C_HLADR: BioMAP Diversity Plus: 3C Assay for Human Leukocyte Antigen - DR isotype (HLADR) Biomarker Activity (AID 2283019; active = hit-call score of the fitted dose curve at least 0.9, where 1 is the maximum; inactive = score below 0.9;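 for outcome: ELISA of cell-surface HLA-DR on HUVEC 24 h after dosing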). The settings on record: primary human endothelial cells (HUVEC); actives raise or lower the signal. The method, boiled down: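 Endothelial cells from human umbilical vein are treated with test chemical; after 24 h, HLA-DR levels are measured by ELISA. Data are fitted in both directions using DMSO as the baseline.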

Chain of E-selectin (Homo sapiens) (P16581 whole entry, looked up): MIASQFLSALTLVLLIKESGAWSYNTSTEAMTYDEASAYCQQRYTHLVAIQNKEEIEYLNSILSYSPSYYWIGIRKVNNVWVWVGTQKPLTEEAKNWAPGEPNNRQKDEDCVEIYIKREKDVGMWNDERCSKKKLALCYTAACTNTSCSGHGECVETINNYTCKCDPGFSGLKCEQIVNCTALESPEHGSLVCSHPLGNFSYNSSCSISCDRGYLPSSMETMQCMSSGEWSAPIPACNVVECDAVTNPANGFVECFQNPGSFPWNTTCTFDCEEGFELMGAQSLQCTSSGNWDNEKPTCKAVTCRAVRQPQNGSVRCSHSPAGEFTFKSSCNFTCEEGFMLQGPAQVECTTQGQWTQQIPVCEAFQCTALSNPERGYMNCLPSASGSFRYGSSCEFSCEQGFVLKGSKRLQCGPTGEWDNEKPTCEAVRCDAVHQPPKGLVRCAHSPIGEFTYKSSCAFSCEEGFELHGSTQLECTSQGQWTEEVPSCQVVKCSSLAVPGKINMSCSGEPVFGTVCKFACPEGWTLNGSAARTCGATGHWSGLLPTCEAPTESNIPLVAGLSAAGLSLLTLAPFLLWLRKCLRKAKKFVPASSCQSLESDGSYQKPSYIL
Chain of human Thyroid Receptor alpha (THRa1), THRA (gene 7067) (P10827 whole entry, looked up, the tested form may be a part): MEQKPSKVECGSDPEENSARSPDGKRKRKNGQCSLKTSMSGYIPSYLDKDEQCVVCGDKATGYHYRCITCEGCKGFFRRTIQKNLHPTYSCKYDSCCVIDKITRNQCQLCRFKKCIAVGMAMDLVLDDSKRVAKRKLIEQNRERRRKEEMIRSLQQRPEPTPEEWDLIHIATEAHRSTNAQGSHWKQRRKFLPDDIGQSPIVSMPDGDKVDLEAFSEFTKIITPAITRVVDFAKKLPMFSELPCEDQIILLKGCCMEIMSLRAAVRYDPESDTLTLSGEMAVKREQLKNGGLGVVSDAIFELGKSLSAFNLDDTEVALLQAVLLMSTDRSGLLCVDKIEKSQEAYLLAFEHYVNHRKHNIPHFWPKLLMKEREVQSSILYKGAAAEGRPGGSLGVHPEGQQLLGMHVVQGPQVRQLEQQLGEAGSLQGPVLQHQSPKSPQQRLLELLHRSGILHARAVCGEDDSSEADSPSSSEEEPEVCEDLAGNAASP
Chain of human Retinoic Acid Receptor gamma (RARg), RARG (gene 5916) (P13631 whole entry, looked up, the tested form may be a part): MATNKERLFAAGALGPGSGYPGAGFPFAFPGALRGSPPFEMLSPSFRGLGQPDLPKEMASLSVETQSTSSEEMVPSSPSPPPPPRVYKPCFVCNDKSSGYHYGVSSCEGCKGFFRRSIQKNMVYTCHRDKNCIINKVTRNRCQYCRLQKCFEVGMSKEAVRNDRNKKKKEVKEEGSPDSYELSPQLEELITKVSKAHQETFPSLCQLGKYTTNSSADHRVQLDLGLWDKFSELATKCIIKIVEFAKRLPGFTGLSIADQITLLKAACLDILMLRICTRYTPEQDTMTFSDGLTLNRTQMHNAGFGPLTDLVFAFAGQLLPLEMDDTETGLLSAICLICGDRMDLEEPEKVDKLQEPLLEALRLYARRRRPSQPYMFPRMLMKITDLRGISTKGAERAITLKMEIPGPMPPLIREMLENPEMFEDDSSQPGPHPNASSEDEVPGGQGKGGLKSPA
Chain of human RAR-related Orphan Receptor gamma (RORg), RORC (gene 6097) (P51449 whole entry, looked up, the tested form may be a part): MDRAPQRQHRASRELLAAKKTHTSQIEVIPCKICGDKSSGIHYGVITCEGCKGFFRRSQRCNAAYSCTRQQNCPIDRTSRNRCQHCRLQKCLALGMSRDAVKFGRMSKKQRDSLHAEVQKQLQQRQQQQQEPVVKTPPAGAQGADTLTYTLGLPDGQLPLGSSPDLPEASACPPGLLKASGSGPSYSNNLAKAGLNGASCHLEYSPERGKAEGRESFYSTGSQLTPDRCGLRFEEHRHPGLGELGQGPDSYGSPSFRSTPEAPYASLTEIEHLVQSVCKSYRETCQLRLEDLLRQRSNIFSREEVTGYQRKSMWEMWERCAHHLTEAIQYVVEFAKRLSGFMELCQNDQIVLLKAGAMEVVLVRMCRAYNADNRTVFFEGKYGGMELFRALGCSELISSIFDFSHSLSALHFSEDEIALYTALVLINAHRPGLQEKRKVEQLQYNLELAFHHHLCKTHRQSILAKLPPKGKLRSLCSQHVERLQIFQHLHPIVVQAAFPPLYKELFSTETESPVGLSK
Chain of Retinoic acid receptor RXR-alpha (Homo sapiens) (P19793 whole entry, looked up, the tested form may be a part): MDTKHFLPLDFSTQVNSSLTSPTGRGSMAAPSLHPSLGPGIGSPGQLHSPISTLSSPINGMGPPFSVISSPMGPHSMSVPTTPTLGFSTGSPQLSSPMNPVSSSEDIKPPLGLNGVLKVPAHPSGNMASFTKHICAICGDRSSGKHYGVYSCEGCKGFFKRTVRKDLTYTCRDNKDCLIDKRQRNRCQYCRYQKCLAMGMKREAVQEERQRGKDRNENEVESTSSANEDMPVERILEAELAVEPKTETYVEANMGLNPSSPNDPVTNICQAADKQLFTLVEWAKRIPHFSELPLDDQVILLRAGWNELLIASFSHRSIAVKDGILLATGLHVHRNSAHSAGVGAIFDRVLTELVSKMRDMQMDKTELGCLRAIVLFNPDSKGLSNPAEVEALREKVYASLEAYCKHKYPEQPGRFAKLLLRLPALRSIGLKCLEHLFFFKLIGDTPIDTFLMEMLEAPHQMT

Regarding `C=CC(=O)OCCC(F)(F)C(F)(F)C(F)(F)C(F)(F)C(F)(F)C(F)(F)F`, the outcome in assay [1], in assay [2], in assay [3], in assay [4], in [5] and in assay [6] was inactive. Besides, the molecule was called inactive in assay [7], in assay [8] and in [9].
With `CC(C)C=O`, the outcome in assay [1], in assay [2], in [10], in assay [3], in assay [4] and in assay [11] was inactive. Moreover, the molecule was called inactive in assay [12], in assay [5], in assay [6], in [7] and in assay [9]. Further, the AC50 in assay [8] is 100 µM (active).
For the molecule `CCCCCCCCCCCCCCC`, the outcome in assay [13], in assay [2], in assay [14], in [15], in assay [6] and in assay [8] was inactive. Besides, the result in assay [16], in assay [17], in assay [18], in assay [19] and in [20] was inactive.
Regarding `CN(C)CCOC(c1ccccc1)c1ccccc1`, the outcome in [13], in assay [14], in [15], in [12], in [7] and in assay [9] was inactive. Further, the result in [16], in assay [17], in [18] and in assay [20] was inactive. Besides, in assay [19], the AC50 was 0.351 µM (active).
With `Cc1ccc(C(=O)c2ccccc2)cc1`, the AC50 in [13] is 28.4 µM (active); in [15], 32.1 µM (active); in assay [4], 100 µM (active); in assay [11], 19.9 µM (active); in assay [16], 28.2 µM (active); in [18], 4.38 µM (active). Further, the values for the concentration at half-maximal activity (AC50) in assay [19] and in assay [20] were 27 µM (active) and 28.2 µM (active), respectively. In addition, the result in assay [14], in assay [5], in assay [7], in assay [9] and in [17] was inactive.
For the molecule `CCc1cccc(CC)c1N(COC)C(=O)CS(=O)(=O)O`, the molecule was called inactive in assay [1], in assay [2], in assay [3], in assay [4], in assay [12] and in [7]. Also, the outcome in assay [9] was inactive. Moreover, the AC50 in assay [11] is 7.05 µM (active).
